Laboratory results reported in ChEMBL document CHEMBL4513216, “Probing the Open Global Health Chemical Diversity Library for Multistage-Active Starting Points for Next-Generation Antimalarials” (ACS Infect Dis, 2020).
About 2,700 (4%) of roughly 68,000 compounds showed an effect of 50% or more. Only a selection was taken, and strong results are over-represented in it overall.

system: Plasmodium berghei; experiment: Screen against P. berghei liver stage (PbLuc), transformed with Luciferase, at 2uM; type: functional, HepG2; settings: tested at 2 uM

Row | Structure (SMILES) | INHIBITION [%]
1 | CCNc1ncc(C)c(-c2cnn(C)c2)n1 | 8.26
2 | Cc1nnc(C(C)NCC2(c3ccc(F)cc3)CCCCC2)o1 (stereo unspecified) | -55.34
3 | CCN(CC)CC1CCN(C(=O)CCn2cccn2)CC1 | -13.06
4 | Cn1cc(N2CCC3(CCCN(Cc4ccoc4)C3)C2=O)cn1 (stereo unspecified) | 25.4
5 | CSC1(CNC(=O)NC(C)c2ccc(F)c(F)c2)CCOCC1 (stereo unspecified) | -90.61
6 | Cc1cccc2nc(CN3CCCC3Cn3cccn3)cn12 (stereo unspecified) | 19.71
7 | CC(C)NC(=O)NCc1nnc2n1C(C(=O)N(C)C)CC2 (stereo unspecified) | 24.34
8 | COCCNC(=O)C1(c2ccccc2C)CCOCC1 | -88.54
9 | NC(=O)NC(=O)C(c1ccccc1)N1CCN(Cc2ccccc2)CC1 (stereo unspecified) | 16.8
10 | Cc1ccc(CNC(=O)N(Cc2ccccc2F)C2CC2)cn1 | 70.41
11 | CN(C)CCN1C[C@@H]2OCCN(Cc3cnn(C)c3)[C@@H]2C1 | 33.4
12 | CC1(C)CN(C(=O)c2occc2COc2cccc(C#N)c2)CCO1 | -0.41
13 | Cc1cccc(C)c1OCCC(=O)N1CCC(c2nncn2C)CC1 | -1.56
14 | Cc1nc(C)n(CC2CCCCN2CC(=O)Nc2cc(C)on2)n1 (stereo unspecified) | 64.16
15 | c1ccc(N2CC[C@@H]3CN(Cc4ccncc4)CCO[C@@H]3C2)cc1 | -19.36
16 | Cc1cnn(C2CN(CCOc3ccccc3C#N)C2)c1 | -21.72
17 | Cc1ccccc1[C@@H]1CN(Cc2c(C)noc2C)C[C@H]1C(=O)O | -18.65
18 | O=C(Nc1cccnc1)[C@H]1C[C@H]2OCC[C@H]2N(Cc2ccc(F)cc2)C1 | 26.62
19 | COc1ncnc(N)c1CNCCc1ccc(-n2cccn2)cc1 | 18.37
20 | CC(C)C(C(=O)N1CCCN(c2cccnn2)CC1)n1cncn1 (stereo unspecified) | -0.6
21 | CCCc1cc(=O)[nH]c(-c2cccc(CN3CCN4CCCC4C3)c2)n1 (stereo unspecified) | -19.98
22 | Cc1cccc(S(=O)(=O)NC(=O)c2ccc3c(c2)nnn3C)c1 | 53.99

Row | Structure (SMILES) | INHIBITION [%]
23 | O=C(Cc1ccccn1)N1CCN(CC2CC2)c2ncccc2C1 | 16.87
24 | Cc1cc(C2CCCN2C(=O)c2ccc(OCC(N)=O)cc2)no1 (stereo unspecified) | 34.18
25 | c1ccc(C2CCCN2Cc2nc(-c3cnccn3)no2)nc1 (stereo unspecified) | -5.19
26 | COc1cccnc1NC(=O)c1ccc(COCC(F)(F)F)cc1 | -14.46
27 | Cc1nc(-c2ccncc2)ncc1C(C)NC(=O)CN1CCCCC1 (stereo unspecified) | 50.41
28 | Cc1nccnc1CCC1COCCN1C(=O)CCc1c(C)noc1C (stereo unspecified) | -12.6
29 | CC(C)NC(=O)N1CCc2onc(C(=O)NCCN(C)C)c2C1 | 42.62
30 | COc1cc(C(=O)O)ccc1OCC(=O)NCCc1ccccc1 | 10.1
31 | CCc1nnc2n1CCN(C(=O)c1ccc(C(F)(F)F)nc1C)C2 | -41.59
32 | CN(C)CCn1c2c(ccc1=O)CCN(C(=O)c1ccoc1)CC2 | 17.31
33 | CC(C)N1CCC2(CC1)CC(CC(N)=O)c1ccc(F)cc12 (stereo unspecified) | -94.52
34 | CC(=O)N1CCN(C(=O)CCc2cc(Br)cs2)CC1 | 26.74
35 | Cc1cccc(NCc2ncc(C(C)(C)C)o2)c1 | 75.37
36 | Cc1cnn(CCC(=O)N2CCCN(c3ccccc3C#N)CC2)c1 | -43.47
37 | CNc1cc(N2CCCC2CNCc2cnc(C)s2)ncn1 (stereo unspecified) | 47.3
38 | COc1ccccc1N1CCN(C(=O)c2ccoc2)CC1 | -2.44
39 | O=C(Nc1cc(F)ccc1OCC1CCCO1)NC1CC1 (stereo unspecified) | 56.62
40 | CCN1CCNC(=O)C12CCN(C(=O)Cc1ccccn1)CC2 | 31.84
41 | CCn1cc(CN2CCN(CC(O)c3ccc(C)cc3C)CC2)cn1 (stereo unspecified) | 35.73
42 | Cc1nc(C)c(-c2ccn(CC(=O)Nc3cnn(C)n3)n2)s1 | 8.05
43 | Fc1cccc2ncnc(NCCCc3ccncc3)c12 | 54.3
44 | Cc1nc(N2CCN(S(C)(=O)=O)CC2)cc(-n2cnc(C)c2C)n1 | 43.32

Row | Structure (SMILES) | INHIBITION [%]
45 | CN(Cc1cccnc1)C(=O)NC1CCN(Cc2ccccn2)CC1 | -37.28
46 | CCCOc1ccc(CNC(=O)N2CCC(C(N)=O)C2)cc1 (stereo unspecified) | 76.69
47 | O=C(c1cc(C2CCCN(Cc3ccccn3)C2)no1)N1CCCC1 (stereo unspecified) | 39.48
48 | O=C(O)c1cc(S(=O)(=O)Nc2ccc(F)cc2F)cc2c1OCCO2 | -29.54
49 | CS(=O)(=O)CCc1ncnn1-c1ccc(F)c(Cl)c1 | 19.38
50 | CCCc1n[nH]c(C2CN(CCS(=O)(=O)CC)CCO2)n1 (stereo unspecified) | -5.7
51 | CC(C(=O)N1CCCC1)N1CCC(c2nccn2CC2CCC2)CC1 (stereo unspecified) | -19.54
52 | O=C1CCCc2cc(-c3csc(CCN4CCOC4=O)n3)ccc2N1 | 33.01
53 | O=c1c(=CS(=O)(=O)Nc2ccc(Br)cc2)[nH]c(=O)n2cccc12 | -42.73
54 | CCN1CC2(CC1=O)CN(C(=O)c1cccs1)CCN(C(=O)N(C)C)C2 (stereo unspecified) | -48.39
55 | COC1CCN(S(=O)(=O)N2CCCC2c2ccco2)CC1 (stereo unspecified) | 36.28
56 | CC(NC(=O)Cn1cc(-c2ccccc2)cn1)C1CC1 (stereo unspecified) | 35.65
57 | CCCc1nnc(NC(=O)N2CCCC(NC(C)=O)C2)s1 (stereo unspecified) | 52.08
58 | CCn1cc(NC(=O)CN2CCC(Oc3ccccc3C)CC2)c(C)n1 | 45.49
59 | COC(=O)C(c1cc(F)ccc1F)N(C)C(=O)c1cnccn1 (stereo unspecified) | -27.5
60 | CCS(=O)(=O)N1CCOC2(CCCN(c3ccccn3)C2)C1 (stereo unspecified) | 29.45
61 | CN(C)C(=O)Cc1ccccc1NCc1noc(-c2ccccc2)n1 | 22.19
62 | COc1ccc(C(=O)N2CC[C@@H]3[C@H](CC2)N(C)CCS3(=O)=O)cc1 | -17.39
63 | Nc1cc2c(nn1)CCN(C(=O)c1csc(-c3ccco3)n1)C2 | 64.9
64 | Nc1no[n+]([O-])c1C(=O)NCc1ccco1 | 84.12
65 | C[C@H]1C[C@@H]2CCN(Cc3ccccn3)C[C@H]2O1 | 0.78
66 | O=C(NCC1OCCc2cn(CC3CCOCC3)nc21)c1ccncc1 (stereo unspecified) | 56.71
